Rows were chosen to be rich in hits. Some 1.5% of all compounds tested hit in one or more screens of this group.
RTF Ca sens inh – cardiac RTF calcium sensitivity inhibitors, primary screen, biochemical, IANBD-TnC fluorescence, EC70 calcium; IANBD-labeled cardiac RTF, Ca2+ fluorescence; inhibition, % at 7.15 µM; actives 0.12% (n = 340,000);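 active = inhibition above the mean inhibition of all tested compounds plus 3 SD, cut at about 17% in these data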;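 also: assay run at fixed EC70 calcium of 1.6 mM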
IDE cell inh – human IDE inhibitors in live cells, primary screen, fluorescence polarization, HEK cells, FAbetaB substrate | FAbetaB cleavage | actives 0.41% (n = 320,000) | Insulin-degrading enzyme (Homo sapiens), P14735 | inhibition, % at 5.59 µM;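 active = percent inhibition above the average of all tested compounds plus 3 SD, set per screening campaign, cut at about 16% in these data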;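 also: IDE supplied by intact live HEK cells; FP after avidin binding of uncleaved biotin substrate so inhibition keeps polarization high; 0% = DMSO wells and 100% = 60 µM reference IDE inhibitor Ii1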
RTF Ca sens act – cardiac RTF calcium sensitivity activators, primary screen, biochemical, IANBD-TnC fluorescence, EC20 calcium; actives 0.24% (n = 340,000); IANBD-labeled TnC RTF fluorescence at EC20 calcium; 0% EC20 calcium, 100% full calcium; Troponin I, cardiac muscle (Homo sapiens) + Troponin T, cardiac muscle (Homo sapiens) + …; activation, % at 7.2 µM;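 active = activation above the mean over all tested compounds plus 3 SD, cut at about 30% in these data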;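 also: rise in fluorescence read as greater calcium sensitivity of cardiac thin filaments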
TPT1 inhibitor – Candida albicans TPT1 enzyme inhibitors, primary screen, biochemical, fluorescence polarization. inhibition, % at 5 µM. recombinant caTPT1, FP RNA substrate dephosphorylation. actives 0.81% (n = 300,000). AID 1962, 2009;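 active = inhibition above the mean of all tested compounds plus 3 SD, set per screening campaign, cut at about 24% in these data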;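 also: plate controls were DMSO alone for no effect and ferristatin control at 100 nM for full effect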
CRFBP-R2 agonist – agonists of CRF-BP/CRF-R2 complex, primary screen, cell-based, HEK293, calcium dye fluorescence, uHTS. CRF-binding protein / CRF receptor 2 complex (human). calcium dye fluorescence (FLIPR); percent of saturating CRF peptide response. activation, % at 13.2 µM. actives 0.46% (n = 350,000);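 active = activation of at least 50%, plus an integration ratio under a set limit after plate pattern correction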;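 also: plate controls were neutral control wells without compound for no effect and CRF at EC100 for full effect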
IDE act – human IDE activators in live cells, primary screen, fluorescence polarization, HEK cells, FAbeta-B substrate; actives 0.073% (n = 340,000); activation, % at 5.96 µM; FAbeta-B cleavage; 0% vehicle, 100% cell-free pure enzyme wells;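 active = activation above the mean of all tested compounds plus 3 SD, set per screening campaign, cut at about 17% in these data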
TPT1 inh confirm – Candida albicans TPT1 inhibitors, confirmation, biochemical, fluorescence polarization, triplicate; shares compounds with TPT1 inhibitor; recombinant caTPT1, RNase T1 coupled; inhibition, % at 5 µM; actives 74% (n = 2,400);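 active = inhibition above the primary screen limit, the mean inhibition of all tested compounds plus 3 SD, cut at about 25% in these data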
RNase T1 inh – RNase T1 inhibitors, counter-screen for TPT1 inhibitor project, biochemical, fluorescence polarization; shares compounds with TPT1 inhibitor; actives 83% (n = 2,400); RNase T1 cleavage, 1536-well; inhibition, % at 5 µM; AID 2153, 2009;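 active = inhibition above the solvent-only control well mean plus 3 SD, limit set per screening run, cut at about 23% in these data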;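 also: plate controls were DMSO wells with enzyme for no effect and wells without RNase T1 for full effect; inhibitors block cleavage so intact labeled substrate keeps polarization high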
Target sequence (P00651 whole entry, looked up): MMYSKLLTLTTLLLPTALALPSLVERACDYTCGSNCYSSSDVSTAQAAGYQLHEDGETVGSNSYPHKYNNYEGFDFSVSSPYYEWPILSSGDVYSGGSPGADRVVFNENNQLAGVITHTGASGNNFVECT
An asterisk follows results filed as active; . = no result given; ! = not confirmed by another sample.

SMILES | RTF Ca sens inh | IDE cell inh | RTF Ca sens act | TPT1 inhibitor | CRFBP-R2 agonist | IDE act | TPT1 inh confirm | RNase T1 inh
O=P(NS(=O)(=O)c1ccccc1)(Oc1ccccc1)Oc1ccccc1 | 2 | 5 | -1 | -1 | -1 | 5 | . | .
Cc1ccccc1-n1c(O)c(C=Nc2ccc3c(c2)OCO3)c(=O)[nH]c1=O | -11 | 5 | 3 | 4 | -3 | 2 | . | .
COc1ccc(C2=NCC(=S)Nc3ccc(Cl)cc32)cc1Cl | -9 | 3 | 3 | 0 | 1 | -2 | . | .
O=c1[nH]c(=O)n(C2CCCCC2)c(O)c1C=Nc1ccc(N2CCOCC2)cc1 | -7 | 4 | 7 | 2 | 2 | 2 | . | .
O=C(N/N=C/c1c(O)n(-c2cccc3ccccc23)c(=O)[nH]c1=O)c1ccncc1 | -4 | 6 | 3 | 45* | 1 | -4 | 51* | 66*
COc1ccc2ccccc2c1CNCCc1ccccc1 | 8 | 1 | -2 | 1 | 0 | 7 | . | .
Cc1ccc(N/N=C/c2c(O)n(-c3ccccc3)c(=O)[nH]c2=O)cc1 | -1 | -2 | 2 | 3 | -3 | -2 | . | .
O=c1[nH]c(=O)n(Cc2ccco2)c(O)c1C=NC1CC1 | 0 | 0 | 2 | 5 | 2 | 6 | . | .
O=C1NC(=S)N(c2ccc(Br)cc2)C(=O)/C1=C/N1CCN(C(=O)c2ccco2)CC1 | -10 | 8 | 6 | 86* | 3 | -3 | 37* | 52*
C[C@H]1CN([C@@H](C)CO)C(=O)CCCn2nncc2CO[C@H]1CN(C)C(=O)Oc1ccc2ccccc2c1 | . | . | . | . | -1 | . | . | .
CCOC(=O)c1c(C)n(Cc2ccccc2)c2ccc(OCC(O)Cn3nc(C)nc3C)cc12 (centres undefined) | -5 | 15 | -2 | -4 | 1 | -10 | . | .
COc1ccc(Cn2c(N)c(C(=O)NCc3ccco3)c3nc4ccccc4nc32)cc1 | -17 | 1 | -1 | 48* | 12 | -1 | 10 | 14
Cc1ccnc(-n2c(C)cc(C=C3C(=O)N(C)C(=S)N(C)C3=O)c2C)c1 | -6 | 3 | 10 | 52* | 9 | 2 | 24 | 33*
COC(=O)Cn1cc(C=C2C(=O)NC(=O)NC2=O)c2ccccc21 | 1 | 3 | -4 | 11 | 0 | 1 | . | .
Cc1cccc(N2C(=O)/C(=C/N3CCN(C(=O)c4ccco4)CC3)C(=O)NC2=S)c1 | -14 | -1 | 3 | 30* | 0 | 5 | 13 | 15
Cc1cnc(-n2c(=S)[nH]c3ccccc3c2=O)s1 | 2 | -4 | -5 | . | -1 | 4 | . | .
CCn1c(O)c(C=Nc2ccc(N3CCOCC3)cc2)c(=O)n(CC)c1=S | -12 | 3 | 130* | 66* | 97* | -7 | -26 | -36
O=C(Cn1ncc2c3ccccc3n(Cc3cccc(Cl)c3)c2c1=O)N1CCC2(CC1)OCCO2 | -12 | 5 | 6 | 114* | 3 | -2 | 64* | 69*
COc1ccc(CCN)cc1O | -1 | -2 | -1 | 1 | 1 | 7 | . | .
COc1cccc(C2(O)CCN(Cc3ccncc3)CC2)c1 | -10 | -3 | 2 | 4 | 0 | 3 | . | .
c1ccc2nc(OCCN3CC3)ccc2c1 | . | 1 | . | -1 | 1 | . | . | .
Cc1cccc(OCCn2cccc2/C=C2/C(=O)NC(=O)N(Cc3ccco3)C2=O)c1 | . | 9 | . | 29* | -5 | . | 18 | 24*
Cn1cc(C(=O)NCc2ccccc2)c2ccccc21 | -5 | 6 | -1 | 39* | -3 | 1 | -2 | 3
CCCCn1c(=O)c(C=Nc2cccnc2Cl)c(O)n(CCCCl)c1=O | -9 | 1 | 10 | 30* | 2 | 1 | 9 | 14
CCN(CC)c1ccc(/C=C2\C(=O)NC(=O)N(CC3CCCO3)C2=O)cc1 (centres undefined) | -7 | 2 | 3 | 13 | 8 | 0 | . | .
SMILES | RTF Ca sens inh | IDE cell inh | RTF Ca sens act | TPT1 inhibitor | CRFBP-R2 agonist | IDE act | TPT1 inh confirm | RNase T1 inh
CCOC(=O)c1sc(/N=C/c2c(O)n(-c3ccccc3)c(=O)[nH]c2=O)c(C#N)c1C | 3 | 1 | 7 | 32* | 11 | -1 | 17 | 20
COc1nc2ccccc2nc1N1CCN(C)CC1 | -6 | . | 1 | . | 0 | 2 | . | .
COC(=O)Cn1cc(/C=C2\C(=O)NC(=O)N(c3ccc(OC)cc3)C2=O)c2ccccc21 | -4 | -3 | 6 | 25* | 81* | -3 | -13 | 4
CN1C(=O)/C(=C\N2CCc3ccccc32)C(=O)NC1=S | -9 | 0 | 2 | 9 | 1 | -4 | . | .
CN1C(=O)/C(=C/c2cccn2-c2ccc3ccccc3c2)C(=O)NC1=S | 4 | 3 | -7 | 38* | 5 | -11 | 17 | 21
O=c1[nH]c(=O)n(C2CCCCCC2)c(O)c1C=NC1CCN(Cc2ccccc2)CC1 | 6 | 1 | 4 | -11 | 1 | 9 | . | .
Cc1ccccc1N1C(=O)CC(=O)N(c2ccccc2C)C1=O | -20 | -4 | 10 | 31* | 1 | 0 | 15 | 22*
Cc1cc(C)c(Cn2c(C(=O)O)c(C=O)c3ccccc32)c(C)c1 | -62 | 7 | 64* | 53* | 10 | 1 | 118* | 120*
C=CCn1c(=O)c(C=Nc2c(OC)cccc2[N+](=O)[O-])c(O)n(CCCC)c1=O | -8 | -4 | 15 | 51* | -1 | -10 | 30* | 39*
O=c1[nH]c(=O)n(Cc2ccccc2Cl)c(O)c1/C=C1/C=CC=N1 | 1 | 2 | 0 | 29* | 6 | -1 | 18 | 23*

Source: PubChem BioAssay
